From PubChem BioAssay AID772 (SRMLSC, 2007)
Out of some 3,300 compounds screened, about 20 (0.6%) were called active.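 How the source made its calls: active means growth inhibition above 90%, meaning viable cell count cut by more than 90% versus vehicle controls; inactive means growth inhibition below 90%.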 Many of the other results were omitted from the sample, so actives are more common in it than they were.

Assay: HT29 colon tumor cell growth inhibition, primary screen, imaging, high content imaging, 72 h, CellTiter-Glo (AID 772);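 on condensed nuclei: condensed means nuclear area below control median minus 1.5 SD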
Details: HCS imaging cell count, at 10 µM, stronger effect = higher value; for condensed nuclei: measured here: percent cells with condensed nuclei
[1] = measured here: ATP CellTiter-Glo viability

Row | SMILES | growth inhibition | growth inhibition [1] | condensed nuclei
1 | N#Cc1c(N)nc(SCc2ccccn2)c(C#N)c1-c1cccs1 | 63.2% (inactive) | 42.6% | 5.56%
2 | O=C(NCCC1=CCCCC1)c1ccc(=O)oc1 | 45.9% (inactive) | 19.6% | 21.8%
3 | CC(C)Sc1nnc2n(CCc3ccccc3)c(=O)c3c4c(sc3n12)COC(C)(C)C4 | 0.75% (inactive) | -42.2% | 1.47%
4 | COC(=O)c1ccccc1NC(=O)C1COc2ccccc2O1 (stereo not drawn) | 16.2% (inactive) | 13.5% | 13.5%
5 | CCN(CC)CCCC1(CN)OCCc2ccccc21 (stereo not drawn) | -50.9% (inactive) | -27.8% | 1.84%
6 | O=C(CCN1CCCCC1)Nc1cccc(Cl)c1 | 35% (inactive) | 28.1% | 26.1%
7 | COCCCNc1nc(-c2ccncc2)nc2ccccc12 | 89.9% (inactive) | 86.6% | 44.1%
8 | Cc1nc(Sc2cccn2C)c(C(F)(F)F)c(=O)[nH]1 | 26% (inactive) | -42.6% | 1.74%
9 | Clc1ccc(-n2ncc3c(NCc4ccco4)ncnc32)cc1 | 90.8% (active) | 93.7% | 40%
10 | CCOC(=O)c1ccc(NC(=O)CCC(CC)C(=O)O)cc1 (stereo not drawn) | -26.9% (inactive) | -22.9% | 2.9%
11 | COc1ccc2[nH]c(C)c(C(=O)CN3CCc4cc(OC)c(OC)cc4C3)c2c1 | -33.9% (inactive) | -14.6% | 2.58%
12 | CCOC(=O)c1c(SC)nc(SC)c2c1CCC2 | -36.8% (inactive) | -48% | 3.12%
13 | Fc1ccccc1-c1nc(NCCCN2CCOCC2)c2ccccc2n1 | 92.5% (active) | 79% | 14.3%
14 | COC(=O)c1[nH]c(C)c(/C(O)=C2\C(=O)C(=O)N(CCN3CCOCC3)C2c2cccnc2)c1C (stereo not drawn) | -38.7% (inactive) | -21.1% | 3.67%
15 | COC(=O)C(NC(C)=O)(Nc1ccc(Br)cn1)C(F)(F)F (stereo not drawn) | -46.6% (inactive) | -39% | 2.33%
16 | CC1(c2ccco2)NC(=O)NC1=O (stereo not drawn) | 16.9% (inactive) | 7.41% | 12.6%
17 | Cc1c(CCC#N)c(N2CCN(C3CCCCC3)CC2)n2c(nc3ccccc32)c1C#N | 32.8% (inactive) | -4.95% | 10.6%
18 | Cc1nc2sccn2c(=O)c1CCN1CCC(=C(c2ccccc2)c2ccc(F)cc2)CC1 | 29.7% (inactive) | 6.78% | 5.93%
19 | N/C(CCN1CCCCC1)=N/O | 20.8% (inactive) | 13.8% | 6.52%
20 | Cc1ccc2[nH]c3c(N4CCN(Cc5ccc6c(c5)OCO6)CC4)ncnc3c2c1 | 73.7% (inactive) | 96.6% | 29.9%
21 | Cc1cc(COc2ccccc2OCCN2CCN(C)CC2)no1 | 4.14% (inactive) | 10.2% | 1.56%
22 | COC(=O)CC1SC(=O)NC1=O (stereo not drawn) | -1.44% (inactive) | -13% | 4.51%
23 | N#Cc1nc(-c2cccs2)oc1NCc1ccc2c(c1)OCO2 | 48% (inactive) | 8.08% | 3.78%
24 | O=C(c1ccc2c3c(cccc13)C(=O)N(O)C2=O)N1CCCCC1 | 63.6% (inactive) | 65.6% | 16.2%
25 | O=C1CC(c2ccccc2)n2nc(NS(=O)(=O)c3ccccc3)nc2N1 (stereo not drawn) | 6.12% (inactive) | 25.8% | 5.04%
26 | CC1(C)CC(=O)C2=C(C1)Oc1nc3ccccc3cc1C2C(C#N)C#N (stereo not drawn) | 92.5% (active) | 71.1% | 0%
